Measurements as given in PubChem BioAssay AID1210 (NMMLSC, 2008).
Active and inactive are the calls of the source.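 How the source made its calls: active means blocks over 70% of labeled estradiol binding at 10 µM, or over a set limit at 100 nM; inactive means the rest.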

target: Estrogen receptor beta (Homo sapiens) (UniProt Q92731); assay: displacement of fluorescent estrogen from ERbeta – cell-based, Cos7 ERbeta-GFP, flow cytometry, primary screen (AID 1210); conditions: fluorescent estrogen binding, at 10 µM, stronger effect = higher value;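 further: 0% = DMSO vehicle wells and 100% = complete loss of labeled estradiol signal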
Sequence (Q92731 whole entry, looked up): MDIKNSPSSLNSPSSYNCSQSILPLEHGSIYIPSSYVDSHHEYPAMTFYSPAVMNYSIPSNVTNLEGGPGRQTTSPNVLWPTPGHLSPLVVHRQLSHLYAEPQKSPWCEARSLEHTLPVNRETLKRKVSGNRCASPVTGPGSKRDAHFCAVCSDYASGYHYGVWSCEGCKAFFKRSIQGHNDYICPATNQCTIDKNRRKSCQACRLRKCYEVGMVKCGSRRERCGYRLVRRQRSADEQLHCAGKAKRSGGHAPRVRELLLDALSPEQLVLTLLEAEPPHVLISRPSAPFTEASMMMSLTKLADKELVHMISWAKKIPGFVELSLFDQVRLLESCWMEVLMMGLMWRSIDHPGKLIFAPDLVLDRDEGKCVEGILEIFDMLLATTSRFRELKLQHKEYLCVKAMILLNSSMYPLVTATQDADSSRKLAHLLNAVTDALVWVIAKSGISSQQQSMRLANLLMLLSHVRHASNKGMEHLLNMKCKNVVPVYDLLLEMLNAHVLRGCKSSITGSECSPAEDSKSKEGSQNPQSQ

inhibition, active:
O=C(CCCn1c(=S)[nH]c2ccccc2c1=O)N1CCN(c2cccc(Cl)c2)CC1 73%, COc1ccccc1NC(=O)c1ccccc1NC(=O)c1cc(Cl)ccc1NC(=O)c1ccco1 77%, CSc1ccc(S(=O)(=O)Nc2cccc(F)c2)cc1 21%

inhibition, inactive:
O=c1[nH]cnc2c1sc1nc3c(c(-c4ccc(Cl)cc4)c12)CCC3 51%, C=C1C2C[C@H](O)C(C)(C)[C@@]2(O)[C@H](O)C[C@]23C[C@@](C)(O)[C@H](CC[C@H]12)[C@H]3O (some centres not stated) 70%, Nc1ccc2nn(-c3cccc4ccccc34)nc2c1 28%, CCNC(=O)N1c2ccc(OCC)cc2C(C)=CC1(C)C 15%, Cc1cc(NC(=O)CSc2cn(CCNC(=O)c3ccc(Cl)cc3)c3ccccc23)no1 11%, CCOc1cc2c(c([N+](=O)[O-])c1)NC(c1ccc(Br)cc1)C1CC=CC21 (configuration not stated) 7%, CC(Nc1ccc(N2CCNCC2)cc1[N+](=O)[O-])C12CC3CC(CC(C3)C1)C2 (configuration not stated) 15%, CCc1cccc2c(C(=O)Cn3nnc(-c4ccc(OC)c(OC)c4)n3)c[nH]c12 53%, CC1(C)Cc2[nH]c3ccccc3c2C(C)(C)N1 16%, COc1cc(C2CC(=O)c3c(ccc4ccccc34)N2)ccc1O (configuration not stated) 47%, CCOC(=O)c1ccc2c(c1)C1C=CCC1C(c1cccc([N+](=O)[O-])c1)N2 (configuration not stated) 6%, CC12CCCCC1(O)[N+](=O)C1=C(CCCC1)N2[O-] (configuration not stated) 0%, Cc1cc(C)c(S(=O)(=O)/N=C2\C=CC(=O)C(Cl)=C2)c(C)c1 0%, CCCOc1cc2oc(=O)c3c(c2cc1CC)CCCC3 20%, CN(C)CC(=O)N1c2ccccc2CCc2ccc(NC(=O)c3ccc(N)cc3)cc21 39%, COc1ccc(OC)c(NC(=O)c2cc(-c3ccc(C)cc3O)n[nH]2)c1 19%, Cc1c(O)ccc2c3c(c(=O)oc12)CCCC3 28%, CCCCCCc1cc2c3c(c(=O)oc2cc1OCC(N)=O)CCC3 12%, CCc1ccc(NC(=O)c2noc3c2CCC3)cc1 8%, Cn1c(SCC(=O)N2c3ccccc3CCc3ccccc32)nnc1-c1cc2ccccc2cc1O 19%, Cc1ccc2c(c1C)NC(C(=O)O)C1CC=CC21 (configuration not stated) 3%, COc1cccc(C2NCCc3cc(OC)c(OC)cc32)c1 (configuration not stated) 15%, Cc1ccc2[nH]c(=O)c(-c3nc4ccccn4c3NCc3ccco3)cc2c1 56%, CN1C(=O)CC(C(=O)O)SC1=Nc1cc(Cl)c(O)c(Cl)c1 (configuration not stated) 48%, COc1cc([N+](=O)[O-])cc2c1NC(c1ccccc1Cl)C1CC=CC21 (configuration not stated) 20%, COc1ccc(NS(=O)(=O)c2ccc3c(c2)[C@H]2C=CC[C@H]2[C@@H](c2ccc(F)cc2)N3)cc1 20%, Cn1nnnc1SCC(=O)Nc1nc(-c2ccccc2)c(-c2ccccc2)o1 39%, Cn1c(SCc2cc(=O)n3cc(Br)ccc3n2)nnc1C1COc2ccccc2O1 (configuration not stated) 16%, O=C1NCCCC2c3cc(O)c4ccccc4c3OC12N1CCCCC1 (configuration not stated) 56%, CCOC(=O)c1sc(NC(=O)c2ccc3ncsc3c2)nc1C 21%, COc1ccc(C2CC(c3ccccc3)=NN2C(=O)CSc2nccc(=O)[nH]2)cc1 (configuration not stated) 33%, Cc1ccc(C)n1-c1sccc1C(=O)O 18%, CC(C)CN(Cc1c(O)ccc2c3c(c(=O)oc12)CCC3)CC(C)C 17%, NC(=O)c1oc2ccccc2c1NC(=O)c1nc2ccccc2s1 39%, Cc1ccc2c(c1)[C@H]1OCC[C@H]1[C@@H](c1ccncc1)N2 24%, Cc1noc(C)c1CSCC(=O)OCC(=O)Nc1sccc1C#N 5%

same assay, conditions: fluorescent estrogen binding, ligand binding inhibition, at 0.1 µM, stronger effect = higher value

inhibition, 27%:
O=C1NCCCC2c3cc(O)c4ccccc4c3OC12N1CCCCC1 (configuration not stated)

inhibition, 31%:
Cc1cc(NC(=O)CSc2cn(CCNC(=O)c3ccc(Cl)cc3)c3ccccc23)no1

inhibition, 14%:
COc1cc(C2CC(=O)c3c(ccc4ccccc34)N2)ccc1O (configuration not stated), CN1C(=O)CC(C(=O)O)SC1=Nc1cc(Cl)c(O)c(Cl)c1 (configuration not stated)

inhibition, 1%:
C=C1C2C[C@H](O)C(C)(C)[C@@]2(O)[C@H](O)C[C@]23C[C@@](C)(O)[C@H](CC[C@H]12)[C@H]3O (some centres not stated)

inhibition, 10%:
NC(=O)c1oc2ccccc2c1NC(=O)c1nc2ccccc2s1

inhibition, 22%:
CCc1ccc(NC(=O)c2noc3c2CCC3)cc1

inhibition, 52%:
CCc1cccc2c(C(=O)Cn3nnc(-c4ccc(OC)c(OC)c4)n3)c[nH]c12

inhibition, 75%:
CSc1ccc(S(=O)(=O)Nc2cccc(F)c2)cc1

inhibition, 44%:
Cc1ccc2[nH]c(=O)c(-c3nc4ccccn4c3NCc3ccco3)cc2c1

inhibition, 32%:
Cn1nnnc1SCC(=O)Nc1nc(-c2ccccc2)c(-c2ccccc2)o1

inhibition, 16%:
Cc1cc(C)c(S(=O)(=O)/N=C2\C=CC(=O)C(Cl)=C2)c(C)c1

inhibition, 19%:
O=c1[nH]cnc2c1sc1nc3c(c(-c4ccc(Cl)cc4)c12)CCC3

inhibition, 62%:
CN(C)CC(=O)N1c2ccccc2CCc2ccc(NC(=O)c3ccc(N)cc3)cc21

inhibition, 24%:
CCOC(=O)c1sc(NC(=O)c2ccc3ncsc3c2)nc1C

inhibition, 28%:
O=C(CCCn1c(=S)[nH]c2ccccc2c1=O)N1CCN(c2cccc(Cl)c2)CC1

inhibition, 26%:
Cc1ccc(C)n1-c1sccc1C(=O)O

inhibition, 37%:
COc1ccc(C2CC(c3ccccc3)=NN2C(=O)CSc2nccc(=O)[nH]2)cc1 (configuration not stated)
